{"source": "PubChem BioAssay AID651812", "about": "(National Center for Advancing Translational Sciences (NCATS), 2012)", "note": "About 650 (31%) of roughly 2,100 compounds were called active. Another 16% or so got no clear call; they are omitted. The call rests on the fitted dose curve; in most records, active means well fitted inhibition curve with a large enough effect; inconclusive means small, poorly fitted or top-dose-only effect; inactive means flat fitted curve, though single readings scatter. The list shows a part of the results. A call without a number means that no potency is given here. Potency means the concentration at half of the fitted maximal effect.", "data": [{"assay": "qHTS for inhibitors of Vif-A3G interactions: Cherry picks; further: nearly all actives have a fitted effect of over 80% in size", "conditions": "HeLa A3G-eYFP + Vif (tagged APOBEC3G with the HIV-1 protein that degrades it), 24 h; Potency: eYFP fluorescence increase; series mostly up to 36.9 µM", "description": "The recent discovery and characterization of host restriction factors, which provide a potent defense to invading retroviruses, has provided new targets for antiviral drug development. APOBEC3G (A3G) and APOBEC3F (A3F) are potent cytidine deaminases that block HIV-1 replication; HIV-1 expresses the Vif protein, which counteracts A3G and A3F by binding to them and inducing their proteasomal degradation. The Vif-A3G and Vif-A3F interactions provide two potential targets for development of small molecules which can interfere with the ability of Vif to degrade A3G or A3F. […] To identify inhibitors that can interfere with Vif mediated degradation of A3G and A3F, we have developed Hela cell lines that stably express A3G or A3F tagged with eYFP at the C-terminal end (A3G-eYFP or A3F-eYFP, respectively) and Vif. In the absence of an inhibitor, Vif induces degradation of A3G-eYFP and A3F-eYFP, and the cells are not fluorescent. In the presence of an inhibitor, it is expected that Vif will be unable to degrade A3G-eYFP and/or A3F-eYFP, resulting in an increase in yellow fluorescence. In this assay, Vif A3G was screened against the cherry picks ordered from the MLSMR. NIH Chemical Genomics Center [NCGC] NIH Molecular Libraries Probe Centers Network [MLPCN] MLPCN Grant: MH093245 Assay Submitter (PI): Vinay Pathak, National Cancer Institute\nA3G-Vif cells were harvested from T225 flask and resuspended in phenol free OPTI-MEM medium with 5% FBS. Then 5 uL of 140,000 cells/mL resuspended cells was dispensed into each well of low base Aurora COC 1,536-well plates (black walled, clear bottom) using a Multidrop Combi dispenser. After overnight culture at 37 deg C with 5% CO2, a total of 23 nL of compounds at 5 selected concentrations from the NPC or positive control (2 mM stock of MG132) in DMSO was transferred to each well of the assay plate using a pintool (Kalypsys, San Diego, CA), and the plates were further incubated at 37 deg C with 5% CO2 for 24 hours. After that, the plates were measured on Acumen Explorer (TTP Lab Tech). The fluorescence was detected by 488 nm/Ex and […].", "values": [{"compound": "COc1ccc2nc(NC(=O)Nc3ccccc3OC)sc2c1", "Potency": "inactive"}, {"compound": "CC(=O)Nc1ccc(-c2ccnc3c2CC(C(=O)NCc2cccc(Cl)c2)O3)cc1", "note": "(centres undefined)", "Potency": "inactive"}, {"compound": "Cc1ccc(NC(=O)Cc2ccc(-n3cccc3)cc2)c(C)c1", "Potency": "inactive"}, {"compound": "CN(C)c1ccc(/C=C2\\NC(=S)N(Cc3ccccc3)C2=O)cc1", "Potency": "9.94 µM (active)"}, {"compound": "CCCCCCN1C[C@H](O)[C@@H](n2cc(COC(=O)c3ccccc3)nn2)C[C@@H]1c1ccc(C)cc1", "Potency": "inactive"}, {"compound": "C/C(=N\\NC(=O)c1cc(-c2ccncc2)nc2ccccc12)c1ccc(N2CCOCC2)cc1", "Potency": "inactive"}, {"compound": "CN1/C(=C\\C=C2/SC(=S)N(CC(=O)O)C2=O)C(C)(C)c2ccccc21", "Potency": "1.3 µM (active)"}, {"compound": "Nc1ccccc1C=C1Cc2ccccc2C1=O", "Potency": "16.4 µM (active)"}, {"compound": "Cc1cc(C)cc(Oc2nc(C(F)(F)F)nc3ccccc23)c1", "Potency": "inactive"}, {"compound": "CN[C@H]1CCc2cc(OC)c(OC)c(OC)c2-c2ccc(N(C)CC(OC)OC)c(=O)cc21", "Potency": "inactive"}, {"compound": "CCN(CC)c1ccc2cc(-c3nnc(-c4cccc(Cl)c4)o3)c(=O)oc2c1", "Potency": "1.3 µM (active)"}, {"compound": "CC(=O)Nc1cccc(-c2ccnc3c2CC(C)(C(=O)Nc2cccc(C(C)=O)c2)O3)c1", "note": "(centres undefined)", "Potency": "inactive"}, {"compound": "O=S(=O)(Nc1nc2n(n1)C(c1ccccc1)C=C(c1ccc(Cl)cc1)N2)c1ccccc1", "note": "(centres undefined)", "Potency": "18.4 µM (active)"}, {"compound": "COc1ccc(N=Cc2c(O)c3ccccc3n2C(C)=O)cc1", "Potency": "18.4 µM (active)"}, {"compound": "C(=C\\c1ccco1)/C1=NN(c2ccccc2)C(c2ccco2)C1", "note": "(centres undefined)", "Potency": "23.1 µM (active)"}, {"compound": "Nc1nonc1-c1nc2ccccc2n1Cc1ccc(F)cc1", "Potency": "inactive"}, {"compound": "COc1cc2c3nnc(-c4ccc(F)cc4)c-3cn(Cc3ccc(C)cc3)c2cc1OC", "Potency": "5.59 µM (active)"}, {"compound": "O=C(c1ccc(CS(=O)c2ccccc2Cl)o1)N1CCN(c2ccccc2F)CC1", "note": "(centres undefined)", "Potency": "inactive"}, {"compound": "N#C/C(=C\\c1cccc(O)c1)c1nc2ccccc2o1", "Potency": "3.14 µM (active)"}, {"compound": "O=[N+]([O-])c1ccccc1C=NNC(=S)NN=Cc1ccccc1[N+](=O)[O-]", "Potency": "inactive"}, {"compound": "CCOc1cc(N(CC)CC)ccc1/C=C(/C#N)c1nc2ccccc2[nH]1", "Potency": "4.61 µM (active)"}, {"compound": "Cc1cc(/C=C2\\SC(=S)N(C)C2=O)c(C)n1-c1ccc(O)cc1", "Potency": "20.6 µM (active)"}, {"compound": "CCC(=O)OCc1cnc(C)c2oc(=O)c(C(=O)Nc3ccccc3C(F)(F)F)cc12", "Potency": "inactive"}, {"compound": "COc1cc(-c2noc(C)c2/C=C/c2ccc(OC(C)=O)cc2)cc(OC)c1OC", "Potency": "inactive"}, {"compound": "N#CC1=C(N)Oc2cc(N)ccc2C1c1ccccc1", "note": "(centres undefined)", "Potency": "inactive"}, {"compound": "CCC1=Nc2cc(C(=O)NCc3cccnc3)ccc2Sc2ccc(C)cc21", "Potency": "inactive"}, {"compound": "O=C1N/C(=C\\c2ccccc2)c2ccccc21", "Potency": "inactive"}, {"compound": "COc1ccc(NC(=O)c2sc3nc(C(F)(F)F)cc(C)c3c2N)cc1OC", "Potency": "23.1 µM (active)"}, {"compound": "COc1cc(OC)cc(C(=O)N/N=C/c2ccc(OC)c(COc3ccc4ccccc4c3)c2)c1", "Potency": "inactive"}, {"compound": "CN(C)/C=N/C1=C(C#N)C(c2cccs2)c2ccc3ccccc3c2O1", "note": "(centres undefined)", "Potency": "inactive"}, {"compound": "CC1=C/C(=C\\C=C(C#N)C#N)N(C)c2ccccc21", "Potency": "2.59 µM (active)"}, {"compound": "O=C(Nc1ccc2c(c1)OCCO2)C(=O)c1c[nH]c2ccccc12", "Potency": "inactive"}, {"compound": "C(=C\\c1c[nH]c2ccccc12)/c1ccc2ccccc2n1", "Potency": "18.4 µM (active)"}, {"compound": "Cc1cc(=O)oc2cc(OCC(=O)N3c4ccccc4CC3C)ccc12", "note": "(centres undefined)", "Potency": "inactive"}, {"compound": "O=C1NC(=Nc2ccccc2Cl)S/C1=C\\c1cc([N+](=O)[O-])ccc1O", "Potency": "inactive"}, {"compound": "c1cncc(-c2nc(NCc3cccs3)c3ccccc3n2)c1", "Potency": "inactive"}, {"compound": "Cc1ccnc(NC(=S)NC(=O)/C=C/c2ccco2)c1", "Potency": "inactive"}, {"compound": "Cc1cc(/C=C2\\SC(=S)N(C)C2=O)c(C)n1-c1ccccc1O", "Potency": "23.1 µM (active)"}, {"compound": "COc1cc(C(=O)N/N=C(\\C)c2ccccn2)cc(OC)c1OC", "Potency": "inactive"}, {"compound": "CC1=NN(c2ccccc2)C(=O)/C1=C/C=C/c1ccccc1", "Potency": "inactive"}, {"compound": "Cc1ccc(S(=O)(=O)CCSc2nc(C)cc(C(F)(F)F)c2C#N)cc1", "Potency": "14 µM (active)"}, {"compound": "O=C1CSC(=S)N1Cc1cccnc1", "Potency": "16.4 µM (active)"}, {"compound": "COc1cc(C(=O)Nc2ccc3c(c2)ncn3C)cc(OC)c1OC", "Potency": "inactive"}, {"compound": "CCOc1ccc(Br)cc1C(=O)Nc1ccc(C(=O)NCC(C)C)cc1", "Potency": "6.51 µM (active)"}, {"compound": "Cn1cc(/C=C/c2ccnc3ccccc23)c2ccccc21", "Potency": "23.1 µM (active)"}, {"compound": "COc1ccccc1N1C(=O)C2C(C(=O)c3ccccc3)=NN(c3ccc(C)cc3)C2C1=O", "note": "(centres undefined)", "Potency": "inactive"}, {"compound": "CN1C(=O)C(O)(C2COC(C)(C)CC2=O)c2cc(Br)ccc21", "note": "(centres undefined)", "Potency": "inactive"}, {"compound": "CCOC(=O)c1c(C)nc2sc(C(=O)Nc3ccc(OC)cc3)c(N)c2c1-c1ccc(OC)cc1", "Potency": "inactive"}, {"compound": "COc1cccc(N2CC(O)=C(c3nc4ccccc4c(=O)[nH]3)C2=N)c1", "Potency": "inactive"}, {"compound": "Cc1cccc(C)c1OCCNC(=O)C(=O)NCc1ccco1", "Potency": "inactive"}, {"compound": "CCCCOc1nc2ccccc2nc1NS(=O)(=O)c1ccc(F)cc1", "Potency": "inactive"}, {"compound": "COc1cc(C2Oc3ccccc3C=C2[N+](=O)[O-])cc(OC)c1OC", "note": "(centres undefined)", "Potency": "inactive"}, {"compound": "O=C1OC(Nc2nc(-c3ccc(F)cc3)cs2)c2ccccc21", "note": "(centres undefined)", "Potency": "inactive"}, {"compound": "CCN1CCc2c(sc(-n3cccc3)c2C(C)NC(=O)Nc2ccc(C(=O)OC)cc2)C1", "note": "(centres undefined)", "Potency": "inactive"}]}]}
